Results on 51 compounds are retold here after PubChem BioAssay AID686979 (National Center for Advancing Translational Sciences (NCATS), 2013).

Molecules are shown by their SMILES. Screen size: about 420,000 compounds; about 50,000 (12%) were called active. Not shown: some 26% with an inconclusive outcome. This excerpt belongs to a sample that is enriched for actives. A number with no mark means an inactive call. The call rests on the fitted dose curve; in most records, active means well fitted inhibition curve with a large enough effect; inconclusive means small, poorly fitted or top-dose-only effect; inactive means flat fitted curve, though single readings scatter.
On the % scale 0 is the no-effect control and ±100 the full control effect; potency means the concentration at half of the fitted maximal effect.

The assay can be described thus: qHTS for Inhibitors of human tyrosyl-DNA phosphodiesterase 1 (TDP1): qHTS in cells in presence of CPT. Further: nearly all actives have a fitted effect of over 55% in size. To be noted: chicken DT40 Tdp1-/-;hTDP1 cells + 20 nM CPT, ATP luminescence, 48 h; series mostly up to 46.2 µM; activity change, negative = growth inhibition: at the top concentration. The procedure, abridged: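 Chicken DT40 Tdp1-/- cells complemented with human TDP1, 400 cells/well, exposed to compounds plus 20 nM camptothecin for at least 48 h at 37 C; viability read as ATP content by CellTiter-Glo luminescence.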
Regarding `CCOc1c2ccc(C(=O)NC3CCCc4ccccc43)cc2nn1CC` (stereo unspecified), the “activity change, negative = growth inhibition” value is -23.4%.

For the compound `CCc1cccc(CC)c1NC(=O)COc1ccccc1C(=O)c1cc(C#N)c(=O)n(C2CCCCC2)c1`, the Potency is 18.4 µM (active).

For `O=C(c1ccc(F)cc1)N1CCCC(C(=O)N2CCCCC2)C1` (stereo unspecified), the “activity change, negative = growth inhibition” value was -8.79%.

With `CCOc1cccc(NC(=O)c2ccc(F)c(S(=O)(=O)N(CC)c3cccc(C)c3)c2)c1`, the Potency is 18.4 µM (active).

Take `CCC(O)CNc1nc(-n2nc(C)cc2C)nc2sc3c(c12)CC(C)(C)OC3` (stereo unspecified): the Potency was 11.6 µM (active).

As for `COc1cccc(NC(=O)N2CCN(C(=O)c3nsc4ccccc34)CC2)c1`, the “activity change, negative = growth inhibition” value is 5.7%.

In the case of `COc1cccc(-c2sc3ccc(OC)cc3c2-c2ccc(OCCN3CCCCC3)cc2)c1`, the Potency is 18.4 µM (active).

Consider `Cc1cc2nc3n(c2cc1C)CC1CC(C(=O)NCCC(C)C)N(C)C31` (stereo unspecified), for which the “activity change, negative = growth inhibition” value was 1.75%.

Turning to `COc1ccc(NC(=O)CCNC(=O)Cn2cnc3sc4c(c3c2=O)CCCC4)cc1OC`, the “activity change, negative = growth inhibition” value is -5.97%.

Turning to `COc1cc(OC)c(NC(=O)c2c3c(nn2C)-c2ccccc2SC3)cc1Cl`, the “activity change, negative = growth inhibition” value is -88.3%.

Take `C/C(CC(=O)NC(C)c1ccccc1)=N\NC(N)=S` (stereo unspecified): the “activity change, negative = growth inhibition” value was 3.94%.

In the case of `CC1CC(NC(=S)N(C)C)CC(C)(C)C1` (stereo unspecified), the “activity change, negative = growth inhibition” value was -16.6%.

In the case of `COc1ccc(S(=O)(=O)N2CCc3ccccc32)cc1C(=O)Nc1cc(S(C)(=O)=O)ccc1Cl`, the Potency is 9.2 µM (active).

`CCOc1ccc(CCNC(=O)CSc2cc(=O)n(C)c3ccc(Cl)cc23)cc1OCC`: the Potency was 18.4 µM (active).

Turning to `COc1ccc(CCNC(=O)CCCn2c(=O)c3ccccc3n(Cc3ccc(F)cc3Cl)c2=O)cc1OC`, the “activity change, negative = growth inhibition” value is 4.7%.

`O=C(C(Cl)Cl)N1CCN(c2ccccn2)CC1`: the “activity change, negative = growth inhibition” value is 6.47%.

`O=C(COc1ccccc1)Nc1ccc(F)cc1`: the “activity change, negative = growth inhibition” value was -2.03%.

Consider `CNc1ccc(NC(C)=O)cc1[N+](=O)[O-]`, for which the “activity change, negative = growth inhibition” value is -7.93%.

On to `CC(C)(C)[C@H]1C=C(C(=O)NCc2ccccc2)O[C@@H](OCc2ccc(CO)cc2)C1`, for which the Potency is 18.4 µM (active).

On to `CC(C)CCN1CCN(Cc2ccc(C(F)(F)F)cc2)CC1CCO` (stereo unspecified), for which the “activity change, negative = growth inhibition” value is -29.5%.

Turning to `Cc1cccc(-n2c(Cc3cc(=O)[nH]c(=O)[nH]3)nnc2SCC(=O)Nc2cccc(C(F)(F)F)c2)c1`, the “activity change, negative = growth inhibition” value is -2.7%.

`COc1cc(NS(=O)(=O)c2cccs2)cc(OC)c1`: the “activity change, negative = growth inhibition” value was -14.8%.

As to `COc1ccccc1CNC(=O)CCCn1c(=O)c2ccccc2n(CC(=O)NC2CCCC2)c1=O`, the “activity change, negative = growth inhibition” value is -22.2%.

For the compound `CC1(C(=O)O)CCN1C(=O)/C=C/c1ccccc1` (stereo unspecified), the “activity change, negative = growth inhibition” value is -1.88%.

Turning to `COC(=O)C1CC2=C(CC(C)(C)CC2=O)N(c2ccccc2)C1=O` (stereo unspecified), the “activity change, negative = growth inhibition” value is -3.49%.

Regarding `O=C(c1ccco1)N1CCN(C(=O)C2CC(c3ccc(F)cc3)=NO2)CC1` (stereo unspecified), the “activity change, negative = growth inhibition” value is -27.3%.

On to `CN(C)c1ccc(C2N(C)C(=O)c3ccccc3N2C)cc1` (stereo unspecified), for which the “activity change, negative = growth inhibition” value is -15.1%.

As to `O=C(COc1cc(Cl)c(Cl)cc1Cl)NCCc1ccccn1`, the “activity change, negative = growth inhibition” value was 2.28%.

Consider `O=C(COC(=O)c1cccnc1Cl)Nc1ccc(S(=O)(=O)N2CCOCC2)cc1`, for which the “activity change, negative = growth inhibition” value was -4.85%.

`CN1CC(O)c2cc(N=NC(N)=O)c(O)cc21` (stereo unspecified): the “activity change, negative = growth inhibition” value is -15.8%.

In the case of `COc1ccc(N(CC(=O)Nc2ccc(F)c(F)c2)S(=O)(=O)c2c(C)[nH]c(=O)[nH]c2=O)cc1`, the “activity change, negative = growth inhibition” value is 2.44%.

Turning to `COc1ccc(NC(=O)N2CC3(CCN(C(C)=O)CC3)C2)cc1`, the “activity change, negative = growth inhibition” value is 8.16%.

Turning to `COc1cc(N=Cc2c(O)c3ccccc3oc2=O)c(OC)cc1Cl`, the “activity change, negative = growth inhibition” value is -28.4%.

`Cc1cc(NC(=O)/C=C/C(=O)N(c2ccccc2C)C(C(=O)NC2CCCC2)c2ccc(F)cc2)no1` (stereo unspecified): the Potency is 20.6 µM (active).

Regarding `Cc1ccc(NC(=O)C2(N3CCC3=O)CCCCC2)cc1`, the “activity change, negative = growth inhibition” value is 2.09%.

`Cc1ccc(S(=O)(=O)N2CCC(C(=O)OCC(=O)N(C)c3ccccc3)CC2)cc1C`: the “activity change, negative = growth inhibition” value is -3.59%.

With `CC(C)CCNC(=O)c1cccnc1Sc1ccccc1`, the “activity change, negative = growth inhibition” value was 7.04%.

Take `Cc1cccc(N2CC(C)Cn3c2nc2c3c(=O)n(CC(=O)OCc3ccccc3)c(=O)n2C)c1` (stereo unspecified): the Potency was 23.1 µM (active).

Consider `O=C(O)CCn1cc(/C=C/C(=O)c2ccc(Cl)cc2)c(-c2cccc(Br)c2)n1`, for which the Potency was 20.6 µM (active).

With `CC(=O)c1cccc(NC(=O)CN2C(=O)c3cccnc3Oc3ccc(Cl)cc32)c1`, the Potency was 18.4 µM (active).

`CS(=O)(=O)n1nc(-c2ccccc2)nc1NCc1ccco1`: the “activity change, negative = growth inhibition” value is 8.04%.

For `COc1ccccc1NC(=O)COC(=O)COc1ccccc1F`, the “activity change, negative = growth inhibition” value was 1.41%.

Take `CC(=O)c1cc(CN2CCC(n3nccc3NC(=O)c3ccccc3Cl)CC2)cs1`: the “activity change, negative = growth inhibition” value was 4.13%.

Consider `COc1ccccc1-c1nc(NCCNC(C)=O)c2ccccc2n1`, for which the “activity change, negative = growth inhibition” value was 0.18%.

For `C/C(=C/c1ccccc1)C(=O)N1CCN(c2ccccc2)CC1`, the “activity change, negative = growth inhibition” value is -19.7%.

Take `CC(CC(=O)O)C(=O)c1ccc(Cl)c([N+](=O)[O-])c1` (stereo unspecified): the “activity change, negative = growth inhibition” value was -1.52%.

`O=C(O)C(c1ccccc1)N1C(=O)/C(=C\c2ccc(-c3cccc(Cl)c3)o2)SC1=S` (stereo unspecified): the “activity change, negative = growth inhibition” value is -2.25%.

Regarding `O[C@@H]1C[C@H](c2ccccc2)N(Cc2cccs2)C[C@H]1n1cc(C2CC2)nn1`, the “activity change, negative = growth inhibition” value was -14.3%.

Take `CN(C)S(=O)(=O)c1cccc(NC(=O)Cc2ccsc2)c1`: the “activity change, negative = growth inhibition” value is -1.21%.

`CCN(CC)CCn1cnc2c1c(=O)[nH]c(=O)n2Cc1ccccc1`: the “activity change, negative = growth inhibition” value is 5.18%.

For `CCN1C[C@@H]2[C@@H]3C(=O)N(C)C(=O)[C@@H]3[C@](C)(C1=O)N2C(=O)c1ccccc1`, the “activity change, negative = growth inhibition” value is -2.52%.
